A selection: hits, their analogues and other compounds. The true share with any hit is near 3.5%.
TRb SRC2 PPI = qHTS for Inhibitors of the Interaction of Thyroid Hormone Receptor and Steroid Receptor Coregulator 2 | Potency, µM (titrated, usually from 106 µM), without a hit: at the top dose activity change, negative = inhibition, actives largely listed as inhibitors | hit rate 0.065% among 280,000 | Thyroid hormone receptor beta (Homo sapiens), P10828 | AID 1469, 2008 | TRbeta-SRC2 peptide binding, fluorescence polarization; receptor liganded with 1 µM T3;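 also: plate controls were bound peptide for no effect and peptide without receptor for full effect; nearly all actives have a fitted effect of over 50% in size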
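TRb LBD 0.6 uM + Texas Red SRC2 peptide 20 nM, 1 uM T3, Tris buffer w/ 5% DMSO; compound pinned, 5 h RT; FP read ex 555/em 632; normalized to unbound and bound controls.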
Tau fluor cs = Counterscreen qHTS for Inhibitors of Tau Fibril Formation, Fluorescence Polarization | tau K18 P301L Alexa594 fluorescence, heparin fibrillization | Potency, µM (doses to about 57.7 µM), for the others: at the highest dose activity change, negative = decrease | hit rate 0.93% among 280,000; also: nearly all actives have a fitted effect of over 55% in size
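Human K18 P301L tau (15 uM unlabeled plus 0.24 uM Alexa 594-labeled, final) in 100 mM sodium acetate pH 7 was mixed with compound and 20 uM heparin and incubated 6 hr at 37 C.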
Tau fibril ThT = qHTS for Inhibitors of Tau Fibril Formation, Thioflavin T Binding; Microtubule-associated protein tau (Homo sapiens), P10636; recombinant tau K18 P301L (four-repeat tau fragment), heparin-induced fibrillization, ThT fluorescence; Potency, µM (doses to about 57.4 µM), inactives show at the highest dose activity, negative = inhibition, most hits filed as inhibitors; hit rate 2.1% among 270,000; also: nearly all actives have a fitted effect of over 55% in size
Target sequence (P10636 561-689 P618L limits assumed): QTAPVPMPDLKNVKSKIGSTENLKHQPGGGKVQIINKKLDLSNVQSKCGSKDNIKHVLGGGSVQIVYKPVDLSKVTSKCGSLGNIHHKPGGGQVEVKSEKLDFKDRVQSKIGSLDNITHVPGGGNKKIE
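K18 P301L tau (15 uM + 0.24 uM Alexa 594-tagged), heparin 20 uM, NaOAc pH 7, 6 h 37 C; ThT 30 uM, 1 h RT, ex 450/em 510 nm.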
KDM4E inh = qHTS Assay for Inhibitors of Human Jumonji Domain Containing 2E (JMJD2E); Lysine-specific demethylase 4E (Homo sapiens), B2RXH2; JMJD2E catalytic domain, FDH-coupled NADH fluorescence (FDH is formaldehyde dehydrogenase); Potency, µM (highest dose often 57.1 µM), inactives show top-dose activity change, negative = inhibition, actives largely listed as inhibitors; hit rate 1.6% among 230,000; AID 2147, 2009; active = well fitted inhibition curve with a large enough effect, not every such curve was filed as active; inconclusive = small, poorly fitted or top-dose-only effect, or another doubt; inactive = no such curve, though single readings can be large or run the other way;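 also: 0% = wells with enzyme and -100% = buffer wells without enzyme; nearly all actives have a fitted effect of over 50% in size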
Target sequence (B2RXH2 1-337 limits assumed): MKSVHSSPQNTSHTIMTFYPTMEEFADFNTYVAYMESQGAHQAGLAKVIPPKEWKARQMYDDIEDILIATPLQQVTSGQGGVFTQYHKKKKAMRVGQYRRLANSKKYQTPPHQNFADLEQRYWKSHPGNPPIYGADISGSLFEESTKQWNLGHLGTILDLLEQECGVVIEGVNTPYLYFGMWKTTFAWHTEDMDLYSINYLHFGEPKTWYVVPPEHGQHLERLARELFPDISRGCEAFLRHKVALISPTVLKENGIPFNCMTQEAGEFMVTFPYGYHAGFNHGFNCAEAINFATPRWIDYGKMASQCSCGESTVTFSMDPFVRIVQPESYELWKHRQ
Tau fibril FP = qHTS for Inhibitors of Tau Fibril Formation, Fluorescence Polarization | K18 P301L tau heparin fibrillization, Alexa594 FP, 6 h | Potency, µM (highest dose often 57.7 µM), for inactives: at the highest dose activity, negative = inhibition, most hits filed as inhibitors | hit rate 0.39% among 280,000 | AID 1468, 2008; also: nearly all actives have a fitted effect of over 55% in size
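Human K18 P301L fragment (15 uM unlabeled plus 0.24 uM Alexa 594-labeled) in 100 mM sodium acetate pH 7 with compound, aggregation induced by 20 uM heparin for 6 hr at 37 C. ThT (30 uM) added for 1 hr, then Alexa 594 FP read.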
TR SRC2 fluor cs = Total Fluorescence Counterscreen for Inhibitors of the Interaction of Thyroid Hormone Receptor and Steroid Receptor Coregulator 2 | Potency, µM (titrated, usually from 106 µM), without a hit: at the top dose fluorescence change, negative = quenching | hit rate 0.29% among 280,000 | AID 1479, 2009 | TRb/SRC2 Texas Red total fluorescence interference; active = well fitted curve in either direction with a large enough effect; inconclusive = small, poorly fitted or top-dose-only effect
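Human TRβ ligand-binding domain (0.6 uM) and Texas Red SRC2 peptide (20 nM) in Tris buffer with 1 uM T3 and 5% DMSO were incubated with pinned compound for 5 hr at ambient temperature. Total fluorescence was computed as S + 2P (555/632 nm).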
An asterisk follows results filed as active; ? = inconclusive; · = no result shown; [ ] = dose if it differs, or a comment. Unless noted, calls follow the shape of the dose curve; as a rule, active = well fitted curve in the direction sought with a large enough effect; inconclusive = small, poorly fitted or top-dose-only effect, or another doubt; inactive = no such curve, though single readings can be large; an effect the other way counts as inactive or inconclusive. Unless noted, % is scaled to controls: 0 for no effect and ±100 for the full control effect; potency is read from the fitted curve at half-maximal effect.

SMILES | TRb SRC2 PPI | Tau fluor cs | Tau fibril ThT | KDM4E inh | Tau fibril FP | TR SRC2 fluor cs
CCC(=O)NNc1nc2c(F)cc(F)cc2s1 | -7% | -2% | 4% | -3% | -2% | 1%
CC[n+]1c(/C=C(\C)Nc2ccccc2)sc2ccccc21 | -4% | -3% | ? | -9% | 4% | -3%
CCOc1ccc(C(=O)Nc2cccc3nsnc23)cc1[N+](=O)[O-] | 3% | -6% | -4% | -6% | -4% | 0%
COc1ccc(CNC(=O)c2cnc3sc(N4CCOCC4)nn3c2=O)cc1 | -9% | 10% | 6% | · | -8% | 501µM*[quencher]
CCN(CC(=O)Nc1c(C(=O)OC)[nH]c2ccc(Cl)cc12)c1ccc2c(c1)OCO2 | -7% | 7.9µM*[quencher] | ? | ? | 12% | -2%
CC1=NN(c2ccccc2)C(=O)/C1=C/c1ccc[nH]1 | 0% | -20% | 13µM* | 1% | -2% | -2%
CC(Oc1ccccc1)C(=O)Nc1cccc(-c2nc3ccccc3[nH]2)c1 (configuration not stated) | -3% | -5% | -10% | 1% | -1% | -5%
COc1ccc(NC(=O)c2cc(S(=O)(=O)Nc3ccc(OC)cc3)cs2)cc1 | 8% | 13µM*[quencher] | -16% | 5% | ? | -3%
COc1cc(/C=N/NC(=O)[C@H](Cc2c[nH]c3ccccc23)NC(=O)OCC(C)C)cc([N+](=O)[O-])c1O | 18% | ? | 14µM* | ? | ? | ?
Oc1cccc2c(NC(=S)Nc3ccc(OC(F)F)cc3)cccc12 | -5% | 16µM*[quencher] | 11µM* | 0% | ? | 0%
CCOc1cccc2cc(-c3nc4sc5c(c4c(=O)[nH]3)CCC(C(C)(C)C)C5)c(=O)oc12 (configuration not stated) | -11% | -22% | -8% | · | -13% | 5%
CCn1c2ccc(C)cc2c2nnc(NN)nc21 | 3% | -5% | ? | -10% | -13% | 6%
CCOC(=O)/C=C(\C)Sc1cc(O)c2ccccc2c1O | -4% | ? | 1.8µM* | 3.5µM* | 4.5µM* | -1%
CCCN(CCC)C(=O)Cn1c(=O)n(CCC(=O)NCCc2ccccc2)c(=O)c2ccccc21 | -19% | -3% | -8% | 1% | 4% | 1%
COc1ccc(CN2C(=O)c3cccnc3C2Nc2cc(Cl)ccc2OC)cc1 (configuration not stated) | -5% | -21% | -10% | 14µM* | 9% | 0%
CSc1ccc(CCNC(=O)c2ccc(-n3c(C)cc4c3CCC(C)C4)cc2)cc1 (configuration not stated) | -11% | -6% | -15% | · | -12% | 22µM*[quencher]
Clc1cccc(/C(Cc2nc3ccccc3[nH]2)=N\Nc2ccccc2)c1 | 3% | 7.1µM*[quencher] | ? | -5% | ? | 4%
O=C1C(Nc2cccc(O)c2)=C(N2CCCCC2)C(=O)c2ccccc21 | -14%[53 µM] | 18µM*[quencher] | 14µM* | 13% | ? | -2%[53 µM]
COc1ccnc(CS(=O)c2nc3ccc(OC(F)F)cc3[nH]2)c1OC (configuration not stated) | 6% | -30% | 25µM* | ? | ? | -3%
CN(C)[C@@H]1C(=O)C(C(N)=O)=C(O)[C@]2(O)C(=O)C3=C(O)c4c(O)ccc(Cl)c4[C@H](O)[C@H]3C[C@@H]12 | -5% | · | · | ? | · | -1%
Cc1c(CN(C)C)c2c(n1Cc1ccccc1)C(=O)c1ccc(Br)cc1-2 | 7% | ? | 16µM* | -1% | 13% | -4%
CCN=c1scc(C)n1/N=C/c1ccc(O)c(O)c1O | 1% | ? | 11µM* | 11µM* | 22µM* | -19%
COC(=O)Cc1ccc(NC(=S)NCCSc2ccc(Cl)cc2)cc1 | 7% | 7.9µM*[quencher] | -14% | -22% | ? | -1%
Oc1oc(-c2ccccc2)nc1C=Nc1ccccc1 | -2% | -28% | ? | 5% | 6% | 0%
COc1cccc(NS(=O)(=O)c2ccc3[nH]cc(C(=O)N4CCCC4)c(=O)c3c2)c1 | 5% | -15% | -7% | · | -9% | -2%
SMILES | TRb SRC2 PPI | Tau fluor cs | Tau fibril ThT | KDM4E inh | Tau fibril FP | TR SRC2 fluor cs
COc1ccc2ccccc2c1C1CC(=O)N2CN(Cc3ccco3)CSC2=C1C#N (configuration not stated) | 4% | -23% | ? | -11% | ? | -1%
O=C(O)COC(=O)Cc1ccccc1Nc1c(Cl)cccc1Cl | -5%[53 µM] | · | · | 6%[25.5 µM] | · | -1%[53 µM]
CC(=O)NCC1CCCN(c2nc3nonc3nc2N(C)Cc2ccccc2)C1 (configuration not stated) | -4% | 2% | 4% | -3% | 1% | -2%
O=C(N/N=C/c1ccc(O)cc1)c1cccc(N/N=C/c2ccc(O)cc2)c1 | 5% | 14µM*[quencher] | 5µM* | -7% | 5% | -5%
C[C@@H](NC(=O)/C(C#N)=C/c1ccc(O)c(O)c1)c1ccccc1 | -7% | ? | ? | 22µM* | 4% | -4%
Clc1ccccc1-c1ccc(/C=N/Nc2nncc(-c3ccccc3)n2)o1 | -1% | -27% | 2µM* | -1% | 16% | -2%
Cc1ccc(N2C(=O)C(Cl)=C(N3CCN(C)CC3)C2=O)c(C)c1 | 2% | ? | 14µM* | -7% | 25µM* | -1%
CCOC(=O)C1CCCN(C(=O)Cn2ncn3c(cc4sc(CC)cc43)c2=O)C1 (configuration not stated) | 4% | 4% | 2% | · | 3% | 2%
COc1cc(NC(=O)N2CCC(CN3CCc4ccccc4C3)CC2)cc(OC)c1 | 4% | 1% | 0% | · | -5% | ?
CCOC(=O)c1c(C)oc2c1c1c(c3ccccc32)OCN(Cc2cccnc2)C1 | -6% | ? | 18µM* | ? | ? | -2%
O=C(c1cccs1)N(Cc1ccco1)C1CCS(=O)(=O)C1 (configuration not stated) | 2% | 3% | -2% | 0% | -1% | 2%
O=C(c1ccccn1)C1CCCN(Cc2cn[nH]c2-c2cc3ccccc3o2)C1 (configuration not stated) | -5% | -10% | -3% | -7% | 3% | -8%
COc1cccc(C(=O)Nc2ccc(NC(=O)C(C)C)nc2)c1 | -2% | -25% | -5% | -3% | ? | -5%
Clc1ccccc1CNc1ncnc2c1nc1n2CCCC1 | 4% | -14% | -13% | · | -9% | 6%
CCN(c1ccccc1)S(=O)(=O)c1cc(C(=O)Nc2ccc(F)c(F)c2)ccc1F | 2% | ? | 8% | -4% | 14µM* | -13%
CCOC(=O)c1cc(C(=O)Nc2ccc(C)c(F)c2)nn1C | 5% | -8% | -18% | ? | 2% | -1%

Source: PubChem (National Center for Advancing Translational Sciences (NCATS))
